Test results: PubChem BioAssay (EPA / NIEHS)
Inconclusive results are not listed. Activity calls are given as the source filed them. Rule for the calls: active = hit-call score of the fitted dose curve at least 0.9, where 1 is the maximum; inconclusive = response in the unintended direction; inactive = score below 0.9.

Target: Bile acid receptor (Homo sapiens) (UniProt Q96RI1)
Test: OT_FXR_FXRSRC1_1440: Odyssey Thera (OT) 24-hour HEK293T Protein-Complementation Assay for Farnesoid X receptor/SRC-1 Co-activator (AID 2283384)
Procedure: OT_FXR_FXRSRC1_1440 is a cell-based assay that uses HEK293T, a human kidney cell line, with measurements taken at 24 hours after chemical dosing in a 384-well plate.OT_FXR_FXRSRC1_1440 is one of one assay component(s) measured or calculated from the OT_FXR_FXRSRC1_1440 assay. It is designed to make measurements of protein fragment complementation, a form of binding reporter, as detected with fluorescence intensity signals by Protein-fragment Complementation technology.Data from the assay component OT_FXR_FXRSRC1_1440 was analyzed into 1 assay endpoint. This assay endpoint, OT_FXR_FXRSRC1_1440, was analyzed in the positive analysis fitting direction relative to DMSO as the negative control and baseline of activity. Using a type of binding reporter, measures of receptor for gain-of-signal activity can be used to understand the binding at the pathway-level as they relate to the gene NR1H4. Furthermore, this assay endpoint can be referred to as a primary readout, because the performed assay has only produced 1 assay endpoint. To generalize the intended target to other relatable targets, this assay endpoint is annotated to the nuclear receptor intended target family, where the subfamily is non-steroidal.
Protein-fragment complementation assay, or PCA, is a method for the identification and quantification of protein-protein interactions. In the PCA, the proteins of interest ("bait" and "prey") are each covalently linked to fragments of a third protein (e.g. DHFR, which acts as a "reporter"). Interaction between the bait and the prey proteins brings the fragments of the reporter protein in close proximity to allow them to form a functional reporter protein whose activity can be measured.

Bile acid receptor (Homo sapiens), sequence (Q96RI1 whole entry, looked up): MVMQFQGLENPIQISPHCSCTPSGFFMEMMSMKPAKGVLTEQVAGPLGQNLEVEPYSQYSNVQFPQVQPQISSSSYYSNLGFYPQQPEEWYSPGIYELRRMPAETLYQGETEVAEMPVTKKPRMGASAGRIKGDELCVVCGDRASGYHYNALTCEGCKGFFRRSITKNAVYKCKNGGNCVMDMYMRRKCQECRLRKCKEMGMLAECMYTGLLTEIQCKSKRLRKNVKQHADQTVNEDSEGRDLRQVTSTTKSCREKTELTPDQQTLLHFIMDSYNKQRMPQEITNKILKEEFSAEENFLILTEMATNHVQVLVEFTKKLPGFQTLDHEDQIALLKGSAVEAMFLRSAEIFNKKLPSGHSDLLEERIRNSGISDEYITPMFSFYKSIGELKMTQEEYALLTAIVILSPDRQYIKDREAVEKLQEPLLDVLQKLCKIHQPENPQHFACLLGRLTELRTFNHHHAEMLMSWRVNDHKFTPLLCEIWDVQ

| SMILES | AC50 | outcome |
| --- | --- | --- |
| CCN(CC)C(=O)C(C)Oc1cccc2ccccc12 (stereo not drawn) | 31.3 µM (active) |  |
| CC1(C)C(C(=O)OC(C#N)c2cccc(Oc3ccccc3)c2)C1(C)C (stereo not drawn) | 5.39 µM (active) |  |
| CCNC(=O)NC(=O)C(C#N)=NOC | 23.1 µM (active) |  |
| CC(C)=CC1C(C(=O)OCc2coc(Cc3ccccc3)c2)C1(C)C (stereo not drawn) |  | inactive |
| CS(=O)(=O)c1ccc(C(=O)C2C(=O)CCCC2=O)c([N+](=O)[O-])c1 |  | inactive |
| CCC(C)n1c(=O)[nH]c(C)c(Br)c1=O (stereo not drawn) |  | inactive |
| Cc1c(COC(=O)[C@@H]2[C@H](/C=C(\Cl)C(F)(F)F)C2(C)C)cccc1-c1ccccc1 |  | inactive |
| CCCCC(O)(Cn1cncn1)c1ccc(Cl)cc1Cl (stereo not drawn) | 34.9 µM (active) |  |
| COC(=O)NC(=S)Nc1ccccc1NC(=S)NC(=O)OC |  | inactive |
| COc1ccc(-c2ccccc2)cc1NNC(=O)OC(C)C |  | inactive |
| O=P(O)(O)CCCl |  | inactive |
| CO/N=C(/C1=NOCCO1)c1ccccc1Oc1ncnc(Oc2ccccc2Cl)c1F | 12.7 µM (active) |  |
| CCCCOCN(C(=O)CCl)c1c(CC)cccc1CC | 75.1 µM (active) |  |
| CNC(=O)Oc1cccc2ccccc12 |  | inactive |
| COCc1cnc(C2=NC(C)(C(C)C)C(=O)N2)c(C(=O)O)c1 (stereo not drawn) |  | inactive |
| CCOc1cc(C(C)(C)C)ccc1C1COC(c2c(F)cccc2F)=N1 (stereo not drawn) | 31.6 µM (active) |  |
| COP(=S)(OC)Oc1ccc([N+](=O)[O-])c(C)c1 | 29.8 µM (active) |  |
| CN=C=S |  | inactive |
| Cc1nc(N(C)C)nc(OC(=O)N(C)C)c1C |  | inactive |
| O=C(O)c1c(Cl)ccc2cc(Cl)cnc12 |  | inactive |
| Clc1cccc(C(Cl)(Cl)Cl)n1 |  | inactive |
| COCC(=O)N(c1c(C)cccc1C)C(C)C(=O)OC (stereo not drawn) |  | inactive |
| COc1cc(OC)nc(NC(=O)NS(=O)(=O)c2ncccc2OCC(F)(F)F)n1 |  | inactive |
